Bioassay records from PubChem.
In the library only some 11% were active in any assay of this set; here they are far more common.
JMJD2A Tudor inh = inhibitors of human JMJD2A Tudor domain. O75164. AlphaScreen JMJD2A-Tudor / H3K4me3 peptide binding. Potency, µM (top dose mostly 114 µM), inactives show at the top dose activity change, negative = inhibition, hits mostly inhibitors. 4.4% of 390,000 active. AID 504339; further: on the % scale 0 is the no-effect control and ±100 the full control effect; nearly all actives have a fitted effect of over 50% in size
G9a block = inhibitors of human histone lysine methyltransferase G9a; 8.8% of 350,000 active; AID 504332; Potency, µM (doses to about 102 µM), for the others: at the highest dose activity, negative = inhibition, usual class: inhibitors; G9a H3K9 monomethylation, AlphaScreen, 2 h; further: on the % scale 0 is the no-effect control and ±100 the full control effect; nearly all actives have a fitted effect of over 75% in size
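G9a (20 nM) was preincubated 15 min with compound, then reacted 2 h at room temperature with 500 nM biotin-H3K9 peptide and 20 µM SAM. Monomethyl-H3K9 detected by AlphaScreen using anti-H3K9me1 antibody.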
HP1b chromo inh = HP1-beta chromodomain-methylated histone interaction inhibition; AlphaScreen HP1-beta / biotin-H3K9me3 peptide binding; P83916; 0.56% of 390,000 active; Potency, µM (titrated, usually from 114 µM), inactives show at the highest dose activity change, negative = inhibition, hits mostly inhibitors; further: nearly all actives have a fitted effect of over 70% in size
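AlphaScreen: HP1-beta (50 nM) preformed 30 min with biotin-H3(1-18)K9me3 peptide (50 nM) in PBS pH 7.4, 0.01% Tween-20. Compound added for 30 min at RT, then streptavidin donor/nickel chelate acceptor beads (10 ug/mL) for 30 min.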
BAZ2B block = inhibitors of human BAZ2B bromodomain | AlphaScreen BAZ2B-H3K14Ac peptide displacement | Q9UIF8 | Potency, µM (top dose mostly 114 µM), inactives show top-dose activity change, negative = inhibition, hits mostly inhibitors | 4.4% of 360,000 active; further: on the % scale 0 is the no-effect control and ±100 the full control effect; nearly all actives have a fitted effect of over 60% in size
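Compounds, titrated to a top concentration of 110 uM, were incubated 30 min at room temperature with preformed BAZ2B/acetyl-K14 H3 peptide complex (50 nM each). Proximity signal was measured by AlphaScreen after 20 min with beads.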
L3MBTL1 block = inhibitors of human L3MBTL1. 0.66% of 230,000 active. Potency, µM (series often up to 57.1 µM), for inactives: at the highest dose activity, negative = inhibition, most hits filed as inhibitors. AlphaScreen L3MBTL1–H3K9me1 peptide binding. AID 485360; further: on the % scale 0 is the no-effect control and ±100 the full control effect; nearly all actives have a fitted effect of over 60% in size
Target sequence (Q9Y468 whole entry, looked up): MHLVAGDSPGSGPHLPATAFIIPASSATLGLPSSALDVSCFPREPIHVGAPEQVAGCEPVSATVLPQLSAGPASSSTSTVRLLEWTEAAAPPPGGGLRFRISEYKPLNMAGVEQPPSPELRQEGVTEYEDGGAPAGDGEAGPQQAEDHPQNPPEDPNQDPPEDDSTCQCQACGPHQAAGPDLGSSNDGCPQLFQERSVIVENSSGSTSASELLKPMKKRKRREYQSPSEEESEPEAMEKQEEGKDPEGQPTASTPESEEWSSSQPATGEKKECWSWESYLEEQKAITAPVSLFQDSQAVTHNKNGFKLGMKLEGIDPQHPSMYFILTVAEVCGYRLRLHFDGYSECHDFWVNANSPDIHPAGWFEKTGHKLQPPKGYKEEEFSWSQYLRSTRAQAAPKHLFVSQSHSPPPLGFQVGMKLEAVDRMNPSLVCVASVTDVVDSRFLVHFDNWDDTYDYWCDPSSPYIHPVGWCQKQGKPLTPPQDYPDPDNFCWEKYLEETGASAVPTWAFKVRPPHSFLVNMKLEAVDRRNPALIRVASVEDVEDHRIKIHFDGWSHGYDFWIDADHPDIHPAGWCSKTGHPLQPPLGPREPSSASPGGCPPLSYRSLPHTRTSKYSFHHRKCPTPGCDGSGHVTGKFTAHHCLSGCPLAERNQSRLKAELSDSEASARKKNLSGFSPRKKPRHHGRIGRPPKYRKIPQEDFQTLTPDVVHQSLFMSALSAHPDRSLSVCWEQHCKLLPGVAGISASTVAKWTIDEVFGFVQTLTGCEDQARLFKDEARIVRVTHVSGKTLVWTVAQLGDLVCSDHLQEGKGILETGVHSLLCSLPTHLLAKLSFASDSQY
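AlphaScreen assay: L3MBTL1 (50 nM final) was preincubated 30 min at room temperature with biotinylated H3(1-15)K9me1 peptide (75 nM final), then 30 min with library compounds; streptavidin donor and nickel chelate acceptor beads (10 ug/mL final) added, 30 min dark.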
The depositor's hits bear a star; ? = inconclusive; nt = no result shown; ! = not confirmed by another sample; [ ] = another dose, or the depositor's remark. The call rests on the fitted dose curve; in most records, active means well fitted inhibition curve with a large enough effect; inconclusive means small, poorly fitted or top-dose-only effect; inactive means no such curve, though single readings can be large or run the other way. Potency means the concentration at half of the fitted maximal effect.

SMILES | JMJD2A Tudor inh | G9a block | HP1b chromo inh | BAZ2B block | L3MBTL1 block
CN(C)c1ccc(C(=O)n2nnc3ccccc32)cc1 | 22.6% | -26.3% | 62.6% | 7.4% | nt
CC(C)(C)c1ccc(C(=O)Nn2c(CCC(=O)O)ccc2-c2cccs2)cc1 | -33.1% | 4.2%[12.7 µM] | 2.5% | ? | nt
CC(C)(C)OC(=O)N1CCC(c2cc(=O)n3[nH]cc(C(=O)Nc4ccc(F)c(Cl)c4)c3n2)CC1 | -17.8% | -41.7% | 8.7%[57 µM] | -1.9% | -0.3%
C(/C=C/c1ccccc1)=N/N1CCN(c2ccccc2)CC1 | -24.5% | ? | -4.6% | -7.2% | -0.9%
O=C(NCCCNC(=O)c1cnccn1)c1ccc(Cl)cc1 | -10.0% | -9.2% | 0.6% | 0.6% | nt
COc1cccc(OCCCCN2CC(C)OC(C)C2)c1 (stereo not given) | 6.31µM* | 10µM* | ? | ? | nt
C/C(=N\NC(=O)c1cccnc1)c1ccc(OC2OCCOC2Oc2ccc(/C(C)=N/NC(=O)c3cccnc3)cc2)cc1 (stereo not given) | 14.1µM* | 26.7% | ? | -17.5% | -3.3%
O=C(N/N=C/c1cccc2ccccc12)c1cccc(F)c1 | -3.8% | nt | 41.1% | -22.7% | nt
Cc1ccc(-c2nc3sc(CCNC(=O)c4ccc(F)c(F)c4)c(C)n3n2)cc1 | -8.1% | 2.0%[59 µM] | 8.3% | -0.1% | nt
CCCCN(CC)CCCNC(=S)Nc1ccc2nc(N3CCN(CC)CC3)cc(C)c2c1 | -26.4% | 50.1µM* | -10.7% | -20.0% | nt
COc1cc(OC)c2ccc(=O)oc2c1C(CCN1CCCC(C)C1)c1ccc(N(C)C)cc1 (stereo not given) | 35.5µM* | ? | -20.2% | ? | nt
Nc1nn2cc(-c3ccc(Br)cc3)nc2c2ccccc12 | -17.9% | 79.4µM* | 15.6% | -30.6% | nt
N/C(=N\N=C\c1ccc(Cl)cc1)N/N=C/c1ccc(Cl)cc1 | nt | -39.6%[12.7 µM] | nt | nt | nt
COc1ccccc1CNCCCCCCNCCCCCCCCNCCCCCCNCc1ccccc1OC | nt | 10µM*! | nt | nt | nt
CSc1ccc(S(=O)(=O)NCC(=O)OCC(=O)N2CCC(C)CC2)cc1[N+](=O)[O-] | -18.5% | -9.9%[12.7 µM] | 22.8% | 3.1% | 8.8%
CN1CCN(c2oc(-c3ccccc3)nc2S(=O)(=O)c2ccc(Br)cc2)CC1 | 56.2µM* | nt | ? | 35.5µM* | nt
COc1ccccc1NS(=O)(=O)c1ccc(C)c(C(=O)N2CCN(c3ccc(O)cc3)CC2)c1 | 28.2µM* | nt | -33.8% | nt | -1.1%
O=C(N/N=C/c1ccccn1)c1cc(C2CC2)[nH]n1 | 56.2µM* | ? | 47.5% | 11.2µM* | -34.2%
O=C(COc1ccc(Cl)cc1)NNC(=O)c1ccccc1C(=O)O | -8.3% | ? | 29.7% | -18.4% | nt
CC(=O)c1cccc(NC(=O)c2ccc(C(=O)Nc3cccc(C(C)=O)c3)nc2)c1 | 20µM* | ? | 13.6% | ? | 5.3%
Cc1cccc(N2C(=O)CSC23C(=O)N(Cc2cccc(C(F)(F)F)c2)c2ccccc23)c1 (stereo not given) | -15.9% | -13.8%[59 µM] | 18.0% | -0.1%[57.1 µM] | nt
Cc1ccc(-c2ccc(CCC(=O)O)n2-c2ccc(O)cc2)cc1 | ? | ? | -20.2% | ? | -3.3%
CC1CCN(CC(=O)N2CCc3ccccc32)CC1 | -2.3% | 53.1% | 44.4% | 1.0% | nt
O=S1(=O)C[C@@H]2N=C(N/N=C/c3ccccc3)S[C@@H]2C1 | -11.9% | ? | 2.7% | -4.2% | nt
Cc1ccc2nc(NC(=O)COC(=O)c3ccc(Br)o3)sc2c1 | 44.7µM* | ? | 9.9% | 42.7% | -39.8%
SMILES | JMJD2A Tudor inh | G9a block | HP1b chromo inh | BAZ2B block | L3MBTL1 block
Cc1cccnc1Nc1nc(-c2ccc(O)cc2O)cs1 | 14.1µM* | 6.31µM* | -33.9% | ? | -7.3%
CCOc1ccccc1CNC(=O)c1cc2cc(S(=O)(=O)N3CCCCC3)ccc2n1C | -16.2% | -3.4%[59 µM] | 22.2%[57 µM] | 2.9% | nt
O=C(NCc1ccccc1Br)c1ccc(-n2cnc3cccnc32)cc1 | ? | -18.2%[59 µM] | 37.0% | -31.9% | nt
O=c1[nH]cnc2c1sc1nc(-c3ccccc3)c3c(c12)CCCC3 | -5.6% | 22.0%[59 µM] | 30.8% | -0.1% | 11.4%
Cc1ccc(S(=O)(=O)N2CCCN(Cc3nc4ccccc4c(=O)[nH]3)CC2)cc1 | ? | 25.1µM* | 27.5% | -4.7% | -1.0%
COc1ccc(-n2c(SCC(=O)N3CCCC(C)C3)nnc2-c2cccnc2)cc1 (stereo not given) | -0.7% | -2.6% | 18.3% | 9.1% | -5.9%
O=C(NCCN1CCN(c2cccc(Cl)c2)CC1)C1COc2ccccc2C1 (stereo not given) | -31.6% | -14.2%[59 µM] | 0.8%[57 µM] | -28.9% | nt
Cc1noc(C)c1-c1ccc2ncnc(NCc3cccc(C(F)(F)F)c3)c2c1 | -8.3% | nt | nt | nt | nt
CCC(C(=O)Nc1cc(C(F)(F)F)ccc1Cl)n1nc(C)c2sc3ccccc3c2c1=O (stereo not given) | -0.7% | -35.9%[59 µM] | 43.3% | 2.4% | nt
c1cnc2c(OCc3cn4cccnc4n3)cccc2c1 | ? | 3.16µM* | 4.6% | ? | nt
CCN(CC)CCCn1c(=S)[nH]c2ccccc2c1=O | 56.2µM* | ? | 28.9% | -29.8% | -7.0%
Cc1nn(CC(=O)Nc2sc3c(c2C#N)CCC(C(C)(C)C)C3)c(C)c1[N+](=O)[O-] (stereo not given) | -22.9% | 44.7µM* | -23.4% | -27.9% | -2.4%
CCCC(=O)Nc1cc(-c2nc3cccnc3s2)ccc1C | -33.9% | ? | -15.0% | ? | nt
CCN1C(=O)/C(=C/C=C2/Sc3ccccc3N2CCO)SC1=S | -17.6% | 44.7µM* | -20.6% | -33.3% | -6.7%
CCCNC(=O)C/C(C)=N/NC(=O)C(=O)Nc1ccccn1 | -4.5% | 50.1µM* | 72.5% | -5.0% | 13.5%
NC(=O)c1cc[n+](CC2=C(C(=O)[O-])N3C(=O)[C@@H](NC(=O)Cc4cccs4)[C@@H]3SC2)cc1 | nt | 7.94µM* | nt | nt | nt
COc1ccc(NC(=O)c2c(NCc3sccc3C)sc3c2CCCC3)c(OC)c1 | ? | 14.1µM* | ? | ? | nt
Cc1c(NC(=O)Oc2ccccc2)sc(=S)n1C | -30.8% | 44.7µM* | -13.6% | ? | nt
O=C(O)c1cccc(NC(=S)N/N=C/c2ccccc2OCc2cccc(Br)c2)c1 | 50.1µM* | 44.7µM* | ? | 44.7µM* | -11.4%
COc1ccc(N2CCN(c3ncnc4scc(-c5ccc(C)cc5)c34)CC2)cc1 | 25.1µM* | 25.1µM* | ? | 11.2µM* | nt
